An excerpt weighted towards active compounds, which were near 7.5% of everything screened.
FLuc counter = inhibits or activates purified firefly luciferase, miR-21 counter-screen. P08659. purified FLuc, Km substrates, luminescence inhibition. Potency, µM (doses to about 57.5 µM), for the others: at the top dose activity change, negative = inhibition, usual class: inhibitors. 360,000 tested, 6.9% active;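 note: plate controls were vehicle for no effect and reference inhibitor for full effect; nearly all actives have a fitted effect of over 55% in size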
Target sequence (P08659 whole entry, looked up): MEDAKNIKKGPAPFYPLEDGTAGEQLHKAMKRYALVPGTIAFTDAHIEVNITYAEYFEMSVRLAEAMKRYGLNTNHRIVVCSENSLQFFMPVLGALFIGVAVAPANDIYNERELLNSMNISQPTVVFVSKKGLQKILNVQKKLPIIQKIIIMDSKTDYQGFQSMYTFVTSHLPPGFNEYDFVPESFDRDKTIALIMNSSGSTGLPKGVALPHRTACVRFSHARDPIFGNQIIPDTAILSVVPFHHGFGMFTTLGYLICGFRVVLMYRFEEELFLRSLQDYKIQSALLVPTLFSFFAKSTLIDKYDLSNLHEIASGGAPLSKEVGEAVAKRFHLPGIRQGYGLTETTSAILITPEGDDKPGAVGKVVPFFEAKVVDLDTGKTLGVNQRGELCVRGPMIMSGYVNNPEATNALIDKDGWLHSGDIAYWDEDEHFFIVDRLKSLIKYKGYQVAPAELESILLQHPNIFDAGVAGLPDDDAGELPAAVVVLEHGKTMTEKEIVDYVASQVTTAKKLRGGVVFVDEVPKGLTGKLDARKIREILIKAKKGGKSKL
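Purified P. pyralis luciferase, 10 nM final, with Km-level 10 uM D-luciferin and 10 uM ATP in 50 mM Tris acetate pH 7.5, 10 mM Mg acetate, 0.01% Tween-20, 0.05% BSA; 6-point qHTS titration about 60 µM downward; luminescence read.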
NPC1 prom act = NPC1 promoter activation; Huh7 NPC1 promoter luciferase reporter, 24 h; Potency, µM (series often up to 9.22 µM), for the others: top-dose activation, actives largely listed as activators; 320,000 tested, 2.4% active; AID 485313; note: % of control where 0% means no effect; nearly all actives have a fitted effect of over 60% in size
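Luminescence read-out of NPC1 promoter-driven luciferase in stably transfected Huh7 cells; compounds delivered in DMSO and left 24 h at 37C, 5% CO2, qHTS titration format.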
ELG1 genotoxic = inducers of genotoxicity in HEK293T ELG1-luciferase cells. 330,000 tested, 1.3% active. HEK293T ELG1-luciferase reporter, luminescence, 16 h. AID 504466. Potency, µM (top dose mostly 46 µM), for the others: at the top dose activity change, positive = activation, actives largely listed as activators; note: % of control where 0% means no effect; nearly all actives have a fitted effect of over 60% in size
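HEK293T cells expressing luciferase-tagged ELG1 were exposed to compound or DMSO vehicle for 16 hr at 37 °C and 5% CO2. Luciferase activity was then measured with ONE-Glo after 30 min at room temperature.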
Luc counter = counter-screen: inhibitors of Kinase-Glo firefly luciferase | Q27757 | Kinase-Glo luciferase, ATP luminescence, 8 min | Potency, µM (series often up to 38.3 µM), inactives show at the top dose activity change, negative = inhibition, most hits filed as inhibitors | 200,000 tested, 0.28% active; note: % is set by controls: 0 for no effect and ±100 for the full control effect; nearly all actives have a fitted effect of over 60% in size
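Inhibition of Kinase-Glo luciferase light generation was assessed at 10 uM ATP in pH 7.2 imidazole buffer, with luminescence measured after eight minutes at ambient temperature.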
SMN2 splice up = increases expression of the SMN2 splice variant; HEK293 SMN2-luciferase splicing reporter, luminescence, 30-36 h; 210,000 tested, 2.8% active; Potency, µM (doses to about 46.1 µM), for the others: at the top dose activity change, positive = activation, usual class: activators; AID 1458; note: % of control where 0% means no effect; nearly all actives have a fitted effect of over 55% in size
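HEK293 cells carry an SMN2 minigene-luciferase reporter in which exon 7 inclusion puts luciferase in frame. Cells were seeded at 2000 cells/well, attached for 10-12 hours, then exposed to compounds for 30-36 hours at 37C before ONE-Glo luminescence.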
Rab9 promoter act = activates the Rab9 promoter; Huh7 Rab9 promoter-luciferase reporter, luminescence, 24 h; Potency, µM (titrated, usually from 9.22 µM), for the others: at the highest dose activation, negative = inhibition, usual class: activators; 320,000 tested, 2.8% active; AID 485297; note: % of control where 0% means no effect; nearly all actives have a fitted effect of over 60% in size
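Steps: seed 1500 Huh7 Rab9-luc cells per well, rest 2 h at 37 °C; add compound in DMSO; incubate 24 h; add luciferase reagent, 10 min ambient; read luminescence.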
Numbers without * were called inactive; ? = inconclusive; . = no result shown; [ ] = dose if it differs, or a comment. Calls come from the whole dose curve; as a rule, active = well fitted curve in the direction sought with a large enough effect; inconclusive = small, poorly fitted or top-dose-only effect, or another doubt; inactive = no such curve, though single readings can be large; an effect the other way counts as inactive or inconclusive. Potency is the fitted concentration of half-maximal effect.

SMILES	FLuc counter	NPC1 prom act	ELG1 genotoxic	Luc counter	SMN2 splice up	Rab9 promoter act
COCC(=O)N1CCC2(CCN(Cc3ccccc3)CC2)CC1	.	.	.	-2%	-15%	.
Cc1cc(C)c(C)c(OCC(=O)O/N=C(\N)c2ccccn2)c1	-9%	0%	0%	-2%	-10%	-4%
C=CCn1c(SCC(=O)Nc2ccccc2C)nnc1-c1ccncc1	0%	1%	-2%	-3%	5%	4%
CC(=O)Nc1cccc(C(=O)OCC(=O)N2CCC(c3ccccc3)=N2)c1	15µM*	?	?	.	.	?
CCc1sc(C(=O)N2CCc3ccccc32)cc1C	1.9µM*	1.1µM*	1.8µM*	11µM*	8.9µM*	0.35µM*
CCN(CC)C(=O)c1cc2c(=O)n3ccccc3nc2s1	?	24%	16µM*	-5%	?	29%
CC1=C(C(=O)OC2CCCCCC2)C(c2cccc(F)c2F)CC(=O)N1 (stereo not given)	-5%	.	.	.	0%	.
Cc1csc(NC(=O)c2sccc2C)n1	11µM*	1.8µM*	?	.	.	0.89µM*
CCSc1nnc(Nc2ccc(C)cc2)s1	9.5µM*	3.5µM*	?	1%	?	2.8µM*
N/C(=N\OC(=O)Cc1ccccc1)c1ccccn1	17µM*	12%	10%	-5%	20%	11%
COc1ccc2c(c1)c(=O)oc1c(C)c(OCc3cc(C(=O)O)oc3C)ccc12	11µM*	-1%	?	-2%	1%	12%
Cc1ccnc(NC(=O)c2c(O)c3ccccc3n(C)c2=O)c1	3µM*	3.5µM*	?	-3%	13µM*	4µM*
O=C(CNC(=O)c1cccs1)OCc1c(F)cccc1Cl	15µM*	0%	?	.	.	-1%
COc1ccc(NC(=O)c2ccccc2NC(=O)c2ccco2)c(OC)c1	19µM*	8%	-7%	-9%	-8%	3%
CC(Sc1nnc(NC2CC2)s1)C(=O)Nc1ccc(S(N)(=O)=O)cc1 (stereo not given)	.	.	1%	.	.	.
CNC(=O)C(=O)N/N=C/c1ccc(Br)cc1	?	7%	7%	-1%	-2%	12%
COc1ccc(C(=O)Nc2ccc3oc(-c4cc(Cl)ccc4Cl)nc3c2)cc1Br	2%	.	.	.	-2%	.
Cc1onc(-c2c(F)cccc2Cl)c1C(=O)Nc1nc2ccccc2[nH]1	-17%	21%	-8%	6%	28%	17%
COc1ccccc1N(Cc1ccccc1)S(=O)(=O)c1cccc(C(=O)Nc2ccc(C)cn2)c1	2%	-10%	-16%	.	.	-11%
COC(=O)c1ccc(C#Cc2ccccc2)o1	17µM*	19%	14%	.	.	17%
CCc1ccc(NC(=O)COc2cccc(-n3cnnn3)c2)cc1	19µM*	-2%	4%	.	.	-3%
c1ccc(Cc2cc(-c3ccccc3)on2)cc1	12µM*	28%	?	-2%	?	?
C/C(=N\OC(=O)c1ccc(Cl)cc1)c1nccs1	0.48µM*	1%	1%	-15%	-19%	1%
COc1ccccc1NC(=O)c1cc2c([nH]c1=O)CC(C)(C)CC2=O	-14%	.	.	.	12%	.
O=C(COC(=O)CCC(NC(=O)OCc1ccccc1)C(=O)OCC(=O)Nc1ccccc1)Nc1ccccc1 (stereo not given)	4%	3%	2%	0%	19%	-7%
SMILES	FLuc counter	NPC1 prom act	ELG1 genotoxic	Luc counter	SMN2 splice up	Rab9 promoter act
CC(=O)Nc1ccc(Nc2nc(-c3cc4ccccc4oc3=O)cs2)cc1	5.4µM*	?	?	.	.	?
Cc1cc(NS(=O)(=O)c2ccc(Nc3nc(-c4ccc(C)c(C)c4)cs3)cc2)no1	?	-2%	-3%	3%	-16%	-2%
COC(=O)CNC(=O)CSc1ccccn1	-4%	0%	0%	.	.	-6%
O=C(CSc1nnc(NC(=O)c2c(F)cccc2F)s1)NC1CC1	-6%	-2%	6%	.	.	-2%
CC(=O)c1c(C)[nH]c(C(=O)Nc2nc(C)cs2)c1C	0.6µM*	1µM*	0.52µM*	-7%	1.6µM*	0.11µM*
COc1cccc(-c2ccnc3c(-c4ccccc4)c(C)nn23)c1	11µM*	.	.	.	?	.
Cc1cccc(C(=O)O/N=C(\N)c2ccccn2)c1	0.27µM*	1.6µM*	2.6µM*	.	.	4µM*
Cc1sc(NC(=O)c2cccnc2)nc1-c1ccccc1	-8%	-2%	1%	1%	1%	0%
CC1CCCN(Cc2c(O)ccc3c(=O)c(-c4ccc(Cl)cc4)c(C(F)(F)F)oc23)C1 (stereo not given)	1%	.	.	.	-6%	.
Cc1ccc2oc(-c3ccc(NC(=O)c4ccncc4)cc3O)nc2c1	?	0%	?	-9%	.	24%
CSc1ccccc1-c1nc(-c2ccncc2)no1	?	3.5µM*	?	.	.	?
Cc1cc(NC(=O)c2ccccc2F)on1	?	19%	?	-19%	?	18%
Cc1nc2ccc(NC(=O)NCCCO)cc2s1	2%[2.3 µM]	?	14%	4%	13µM*	?
NS(=O)(=O)c1cc(C(=O)N=Nc2c(O)[nH]c3ccccc23)ccc1Cl	6µM*	21%	4%	.	.	18%
c1ccc(-c2noc(CC3CCCCC3)n2)cc1	9.5µM*	18%	?	-3%	16%	?
O=C(Cc1nc2ccccc2[nH]1)c1ccc(Br)cc1	21µM*	29%	9%	-2%	?	?
Cc1ccc(Nc2nc(-c3ccc(C)cc3)c(CC(=O)O)s2)cc1	?	2%	4%	0%	-8%	-1%
COC(=O)C(=Cc1cc(Br)c(OC)c(Br)c1)C(=O)OC	.	.	.	-1%	-8%	.
COc1ccc(Cl)c2sc(N3CCN(C(C)=O)CC3)nc12	2%	12%	0%	.	.	-1%
O=[N+]([O-])c1ccc(N/N=C/c2ccccc2O)cc1	15µM*	-7%	?	.	.	20%
COc1ccc(-c2csc(Nc3cc(C)ccn3)n2)cc1OC	11µM*	?	5%	.	.	?
CN(C)S(=O)(=O)Oc1ccc(C(=O)Nc2cccc(Cl)c2)cc1	12µM*	?	?	-1%	13µM*	?
Cc1ccc(Nc2ccc(N3CCN(C(=O)c4cccc([N+](=O)[O-])c4)CC3)nn2)cc1	2%	.	.	.	.	.
C=CCNC(=O)c1onc(CSc2ccc(Cl)cc2)c1C(=O)NCC=C	-3%	-4%	-3%	.	.	3%
O=C(NCc1ccccc1)c1cccc(COc2ccccc2Cl)c1	15µM*	1.8µM*	?	2%	13µM*	1.8µM*

Source: PubChem (National Center for Advancing Translational Sciences (NCATS))
